Screens (PubChem BioAssay)
pAkt inh = blocks phosphorylation of Akt | Neuro2A IGF-stimulated pAkt S473 HTRF, 20 min; active compounds read low | activity change, % for hits at 50 µM | hit rate 0.32% among 360,000 | AID 651550; in the data active means activity change below about -80%; inconclusive means mostly about -51% to -80%; further: on the % scale 0 is the no-effect control and ±100 the full control effect
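Single-point screen (50 µM final compound) in Neuro2A cells stimulated 20 min with 6 nM IGF at 37 deg C. After lysis, Ser473-phosphorylated Akt read by HTRF (ex 330 nm, em 615/665 nm) as the 665/615 ratio.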
LDHA block = LDHA (human) enzyme inhibition. P00338. purified LDHA, NADH/diaphorase-resazurin fluorescence; active compounds read low. activity change, % (values are at about 110 or 230 µM). hit rate 0.15% among 480,000; in the data active means activity change below about -30%; inconclusive means mostly about -25% to -30%;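 further: plate controls were DMSO wells for no effect and wells without enzyme for full effect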
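Enzyme activity of human lactate dehydrogenase 5 (2 nM; 0.06 mM NADH, 0.2 mM pyruvate, 5 min, RT) is measured via a resazurin/diaphorase fluorescence readout of residual NADH.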
Menin MLL FP FL = menin-MLL binding inhibition, fluorescein peptide; Fluorescence polarization, fluorescein-MLL peptide displacement from menin; FP activity change, % at 61.4 µM; 290,000 tested, under 10 active; active means well fitted curve in the direction sought with a large enough effect in the polarisation, not every such curve was filed as active; inconclusive means small, poorly fitted or top-dose-only effect, or effect the other way, or a change in a side signal; inactive means no such curve, though single readings can be large or run the other way; the % refers to the polarisation; further: % of control where 0% means no effect
CXXC DNA block = inhibitors of human MLL CXXC domain-DNA interaction; Q03164; MLL-CXXC / FITC-HOXA9 DNA fluorescence polarization; Potency, µM (series often up to 115 µM), for the others: top-dose activity change, negative = inhibition, most hits filed as inhibitors; hit rate 0.037% among 290,000; AID 2662; active means well fitted inhibition curve with a large enough effect in the polarisation, with a control signal flat, not every such curve was filed as active; inconclusive means small, poorly fitted or top-dose-only effect, or effect the other way, or a change in a side signal; inactive means no such curve, though single readings can be large or run the other way; the % refers to the polarisation; further: potency means the concentration at half of the fitted maximal effect
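Purified MLL-CXXC (added from a 7 uM solution) was preincubated 5 min at ambient with pinned compounds in 50 mM Tris-HCl pH 7.5, 50 mM NaCl, 1 mM DTT, 0.05% BSA. Fluorescein-labeled HOX-A9 DNA (50 nM solution) followed, 30 min, then polarization read.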
Menin MLL FP TR = menin-MLL binding inhibition, Texas Red mutant peptide. hit rate 0.23% among 270,000. Potency, µM (top dose mostly 61.6 µM), for the others: at the top dose FP activity change, negative = inhibition, actives largely listed as inhibitors. AID 1768. O00255. Menin + Texas Red MLL mutant peptide, fluorescence polarization; active means well fitted inhibition curve with a large enough effect in the polarisation, with a control signal flat, not every such curve was filed as active; inconclusive means small, poorly fitted or top-dose-only effect, or effect the other way, or a change in a side signal; inactive means no such curve, though single readings can be large or run the other way; the % refers to the polarisation; further: potency means the concentration at half of the fitted maximal effect; % of control where 0% means no effect
IDH1 R132H inh = blocks human mutant IDH1 R132H enzyme; hit rate 0.093% among 390,000; IDH1-R132H enzyme, NADPH consumption, diaphorase/resazurin fluorescence; Potency, µM (top dose mostly 76.6 µM), without a hit: at the highest dose activity change, negative = inhibition, actives largely listed as inhibitors; O75874; AID 602179; further: potency means the concentration at half of the fitted maximal effect; on the % scale 0 is the no-effect control and ±100 the full control effect; nearly all actives have a fitted effect of over 65% in size
Target sequence (O75874 whole entry R132H, stated change not applied): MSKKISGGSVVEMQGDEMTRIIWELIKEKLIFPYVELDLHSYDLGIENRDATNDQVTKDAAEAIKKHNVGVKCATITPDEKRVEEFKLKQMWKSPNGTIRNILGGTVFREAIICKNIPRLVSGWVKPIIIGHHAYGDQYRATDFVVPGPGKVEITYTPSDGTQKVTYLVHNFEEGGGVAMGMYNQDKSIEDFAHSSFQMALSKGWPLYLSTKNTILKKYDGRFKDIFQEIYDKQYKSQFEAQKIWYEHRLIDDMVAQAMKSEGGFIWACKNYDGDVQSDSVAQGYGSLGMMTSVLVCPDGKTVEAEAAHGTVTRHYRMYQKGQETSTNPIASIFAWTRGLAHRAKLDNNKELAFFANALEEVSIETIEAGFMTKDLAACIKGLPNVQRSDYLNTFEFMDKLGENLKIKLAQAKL
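IDH1-R132H (0.5 ug/mL) preincubated 30 min with compound, then NADPH (0.016 mM) and alpha-KG (2 mM) added; 80 min at RT, pH 7.5. Remaining NADPH coupled via diaphorase/resazurin to fluorescence (540/590 nm); concentration-response curves normalized to no-enzyme control.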
IDH1 autofl = interferes with resorufin fluorescence in IDH1 counter-screen | shares compounds with IDH1 R132H inh | Resorufin detection reagent fluorescence interference, cell-free | inhibition of signal, % at 51.2 µM | 750 tested, under 10 active | AID 623980;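 further: 0% = wells with normal resorufin and full inhibition = wells lacking resorufin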
IDH1 WT = wild-type IDH1 (human) inhibition counterscreen. AID 623995. WT IDH1 enzyme, NADPH diaphorase/resazurin fluorescence. hit rate 9% among 750. Potency, µM (doses to about 115 µM), for the others: at the top dose activity change, negative = inhibition, hits mostly inhibitors. shares compounds with IDH1 R132H inh;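 further: potency means the concentration at half of the fitted maximal effect; 0% = full WT IDH1 enzyme control and full inhibition = no enzyme wells; nearly all actives have a fitted effect of over 55% in size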
Target sequence (O75874 whole entry, looked up): as the sequence (O75874 whole entry R132H, stated change not applied) above, with H132R counted along it
IDH1 R132H conf = inhibits human mutant IDH1 enzyme in cherrypick confirmation; shares compounds with IDH1 R132H inh; IDH1 R132H enzyme, NADPH diaphorase/resazurin fluorescence; Potency, µM (titrated, usually from 76.6 µM), inactives show top-dose activity change, negative = inhibition, most hits filed as inhibitors; hit rate 83% among 750; further: potency means the concentration at half of the fitted maximal effect; nearly all actives have a fitted effect of over 50% in size
An asterisk follows results filed as active; i = inactive; ? = inconclusive; / = no result given. Shown are actives, neighbours in structure and some others; about 0.54% of the full set was active somewhere. Unless noted, the call rests on the fitted dose curve; in most records, active means well fitted curve in the direction sought with a large enough effect; inconclusive means small, poorly fitted or top-dose-only effect, or another doubt; inactive means no such curve, though single readings can be large; an effect the other way counts as inactive or inconclusive.

SMILES	pAkt inh	LDHA block	Menin MLL FP FL	CXXC DNA block	Menin MLL FP TR	IDH1 R132H inh	IDH1 autofl	IDH1 WT	IDH1 R132H conf
Cc1cc(NC(=O)c2nc3ccccc3nc2N2CCCC2)ccc1Br	/	-1	/	/	/	/	/	/	/
COc1ccc(CCN2C(=O)c3[nH]nc(-c4ccccc4O)c3C2c2cccc(O)c2)cc1OC (configuration not stated)	i	5	1	8%	11%	-14%	/	/	/
CC(C)CC(=O)c1sc(Nc2ccccc2)nc1N	/	1	/	/	/	/	/	/	/
CC(=O)c1c(C)[nH]c(C(=O)CSc2ccc(Br)cc2)c1C	/	6	/	/	/	/	/	/	/
CCOC(=O)CSC1=NC(=O)/C(=C/c2ccc(OC)cc2)S1	i	-2	?	48%	5%	52µM*	2	?	45µM*
COC(=O)c1ccc(Oc2coc3cc(OCc4ccc(Br)cc4)ccc3c2=O)cc1	/	0	/	/	/	/	/	/	/
Cc1c(C#N)c2ncn(Cc3ccccn3)c(=O)c2n1-c1ccccc1	i	-7	3	?	1%	-2%	/	/	/
Cc1ccc(OCc2nc(C#N)c(NCc3cccnc3)o2)c(C)c1	/	9	/	/	/	/	/	/	/
Cc1ccc2c(Cl)cc(Cl)c(OCC(=O)NC3(C#N)CCCCC3)c2n1	/	0	/	/	/	/	/	/	/
Cc1sc(NC(=O)c2ccco2)c(C(c2cccnc2)N2CCN(CCO)CC2)c1C (configuration not stated)	i	-8	0	10%	-11%	5%	/	/	/
CCOC(=O)c1c(NC(=O)CN2CCOCC2)sc2c1CCCC2=O	i	0	-1	5%	-2%	-5%	/	/	/
CC(C)(C)c1ccc(S(=O)(=O)Nc2ccc(Cc3ccncc3)cc2)cc1	i	3	4	-1%	17%	?	-1	-6%	20µM*
COc1ccc(-c2c(-c3ccsc3)oc(=O)c3cc(OC)c(OC)cc23)cc1	i	-3	/	/	/	11µM*	5	0%	8.9µM*
Cc1ccc(NC2(c3nnnn3-c3c(C)cccc3C)CCCCC2)cc1	i	1	-1	-10%	-15%	58µM*	-8	0%	-12%
O=C(NCC1COc2ccccc2O1)c1cc(S(=O)(=O)N2CCOCC2)ccc1F (configuration not stated)	i	0	/	/	/	-1%	/	/	/
CCCCNc1c(-c2cccc(-c3ccc(OC)cc3)c2)nc2ccc(C)cn12	i	-1	/	/	/	?	-7	?	6.3µM*
CC(C)c1ccc(C2Sc3ccccc3NC3=C2C(=O)c2ccccc23)cc1 (configuration not stated)	/	0	/	/	/	/	/	/	/
Cc1cccc(C(=O)NCCc2csc(C)n2)n1	/	-1	/	/	/	/	/	/	/
Cc1cccc(C(=O)NC2(C(F)(F)F)N=C(c3ccccc3)N(Cc3ccco3)C2=O)c1 (configuration not stated)	/	-2	/	/	/	/	/	/	/
N#CC1=C(N)OC2=C(C(=O)CCC2)C1CCc1ccccc1 (configuration not stated)	i	-4	9	-5%	-14%	9%	/	/	/
CCc1ccc(N(C(=O)c2ccco2)C(C(=O)NC2CCCC2)c2ccco2)cc1 (configuration not stated)	i	-8	/	/	/	?	-7	-7%	40µM*
